Screen size: about 63,000 compounds; about 1,100 (1.7%) were called active. Shown is part of a subset that was picked to be rich in actives. Entries with a potency or affinity are not part of this list. Unmarked numbers belong to inactive results. No stated cut-off is given here; in the data, active means cytotoxicity above about 50%; inactive means the rest.
Experiment: HPDE-C7 pancreatic duct cell viability loss – fluorescence, HTS (AID 430);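 further: cells exposed to compound for 48 hours before viability readout; 0% = vehicle and 100% = reference cytotoxic drug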
Details: HPDE-C7 pancreatic duct cells viability, at 10 µM, hits give high values

| SMILES | cytotoxicity |
| --- | --- |
| COc1ccc(NC(=O)c2cc(-c3ccccc3OC)on2)cc1 | 54.3% (active) |
| CCOCC(=O)Nc1nnc(Cc2ccc(OC)c(OC)c2)s1 | -11.9% |
| COc1cccc2c1C(=O)c1c(O)c3c(c(O)c1C2=O)C[C@@](O)(C(=O)CO)C[C@@H]3O[C@H]1C[C@H](N)[C@H](O)[C@H](C)O1 | 102% (active) |
| CCOC(=O)c1c(NC(C)=O)sc2c(O)c(CN3CCN(CC)CC3)ccc12 | 68% (active) |
| COc1cc(Br)cc(/C=N/c2ncn[nH]2)c1O | 88.6% (active) |
| COc1ccc(C2(CCN)CC(C)N(C)CC2C)cc1 (stereo not given) | -5.8% |
| O=C(c1ccco1)N(CCCN1CCOCC1)c1nc(-c2ccc(F)cc2)cs1 | 11.3% |
| COCCn1c(N)c(S(=O)(=O)c2cccs2)c2nc3ccccc3nc21 | 5% |
| Cc1ccccc1NC(=O)c1ccc(F)c(S(=O)(=O)N2CCN(c3ccccn3)CC2)c1 | -26.8% |
| Fc1ccccc1CSc1nnnn1-c1ccc2c(c1)OCO2 | -2% |
| COC(=O)COc1ccc(S(=O)(=O)NCCC2=CCCCC2)cc1C | -2.4% |
| CCC(=O)Nc1nc2c(OC)ccc(C)c2s1 | 4% |
| CCC(C)n1cnc2c(c1=O)c1nc3ccccc3nc1n2-c1ccc2c(c1)OCCO2 (stereo not given) | -13.4% |
| Cc1cccc(Nc2nc(NCc3ccco3)nc(N3CCOCC3)n2)c1 | 53% (active) |
| CCOc1ccc(NS(=O)(=O)c2ccc3c(c2)CCN3C(=O)CCC(=O)O)cc1 | -5.5% |
| CCc1nnc(NC(=O)CCN2C(=O)c3ccccc3S2(=O)=O)s1 | -4.2% |
| CCOC(=O)N1CCN(C(=O)CCn2c(=S)[nH]c3cc(OCC)c(OCC)cc3c2=O)CC1 | 1.3% |
| Cc1c(C(=O)NCc2cccnc2)oc2ccc(S(=O)(=O)N3CC(C)CC(C)C3)cc12 (stereo not given) | 43% |
| Cc1ccc(-n2c(Cn3cnc4ccccc43)nnc2SCC(=O)O)cc1 | -16.2% |
| CCn1c(SCC(=O)N2CCN(c3ccccc3F)CC2)nnc1-c1ccoc1C | -0.9% |
| COc1ccc(CCNC(=O)COc2nsnc2N2CCOCC2)cc1OC | -12.4% |
| O=C(Nc1ccncc1)c1cccc(F)c1 | -0.4% |
| CCCCCn1c(N(C)Cc2ccccc2)nc2c1c(=O)[nH]c(=O)n2C | -0.6% |
| CCn1ncc(C2=NOC(C(=O)NCc3ccccc3)C2)c1C (stereo not given) | 54.7% (active) |
| C=CCn1c(SCC(=O)C(C)(C)C)nnc1-c1cccs1 | -5.8% |

| SMILES | cytotoxicity |
| --- | --- |
| O=C(c1nn2c(C(F)(F)F)cc(-c3ccco3)nc2c1Br)N1CCCc2ccccc21 | 51.8% (active) |
| CCOC(=O)C1=C(CSc2nc(-c3ccncc3)ccc2C#N)OC(N)=C(C#N)C1c1cccnc1 (stereo not given) | 4% |
| COc1ccc(NC(=O)c2ccc(CN3CCN(c4ccccc4)CC3)cc2)cc1OC | -17.4% |
| CCOC(=O)CS(=O)(=O)c1ccc2ccccc2c1 | -10.2% |
| CN1CCN(c2nc(-c3ccccc3)c3cc(Cl)ccc3n2)CC1 | 4.2% |
| CC(Sc1ccccc1)C(=O)Nc1ccc(S(=O)(=O)N2CCOCC2)cc1 (stereo not given) | -9.5% |
| Oc1ccc2oc3c(c2c1/C=N/n1cnnc1)CCCC3 | -15.1% |
| C=C(C)CSc1nnc(-c2ccccc2)n1N | -23.4% |
| COc1cc(-c2nnc3sc(-c4cccs4)nn23)cc(OC)c1OC | 75.8% (active) |
| CCCc1[nH]nc2c1C(c1ccc(OC)cc1OC)C(C#N)=C(N)O2 (stereo not given) | -5% |
| Cc1cccnc1NCC(O)COc1ccccc1 (stereo not given) | -2.3% |
| Cc1ccc(C)c(N2CCN(C(c3ccncc3)c3nnnn3Cc3ccccc3)CC2)c1 (stereo not given) | 27.4% |
| Cn1c(C(=O)NC2CCCC2)cc2c(=O)n(C)c3ccccc3c21 | 3.5% |
| Cc1cc(C)n(-c2ccc(C(=O)NC(C)C)cc2)n1 | -1% |
| COc1ccc(-c2[nH]c(-c3cccc(OC)c3)nc2SCC(=O)NCc2ccco2)cc1 | 51.3% (active) |
| COc1ccc(N2C(=O)CC(N3CCN(C4CCc5ccccc5C4)CC3)C2=O)cc1 (stereo not given) | -10.3% |
| CCOc1ccccc1Nc1nnc(SCc2ccc(C(=O)OC)o2)s1 | 58% (active) |
| COC(=O)c1ccc2c(=O)n(Cc3ccc4c(c3)OCO4)c(SCC(=O)N3CCCC3)nc2c1 | 52.3% (active) |
| COc1ccc(NC(=O)CSc2nnc(-c3ccccc3C)n2N)cc1OC | -3.3% |
| COc1cccc(C2=NOC(C(=O)NCc3ccccc3)C2)c1 (stereo not given) | 61.7% (active) |
| CCCC(=O)N1CCN(c2ccc(NC(=O)c3cc4ccccc4o3)cc2)CC1 | -13.7% |
| CCSc1nnc(NC(=O)CSc2nnc(Cc3cccn3C)n2-c2ccc(C)cc2)s1 | 39.6% |
| CC1CCCC(NS(=O)(=O)c2ccc3c(c2)OCCO3)C1C (stereo not given) | -7.8% |
| COCC(C)NC(=O)c1cc(-c2ccc(OC)c(OC)c2)on1 (stereo not given) | -3% |
| CCOC(=O)Cn1nnnc1C(CC)N(Cc1cccs1)Cc1cc2cc(C)ccc2[nH]c1=O (stereo not given) | 7.5% |

| SMILES | cytotoxicity |
| --- | --- |
| COc1cc(-c2cc(C(=O)N3CCN(c4ccccn4)CC3)c3ccccc3n2)cc(OC)c1OC | 14.4% |
| CCCc1n[nH]c2c1C(=O)CC(C)(C)C2 | 1.7% |
| CCCCS(=O)CC(COCc1ccccc1)OC(=O)CSc1nc(C)cc(C)n1 (stereo not given) | 8.8% |
| Cc1csc(NC(=O)CSc2nnc(-c3ccc(S(=O)(=O)N4CCCC4)cc3)o2)n1 | -13.8% |
| Fc1ccc2[nH]c3c(N4CCN(c5ccccc5)CC4)ncnc3c2c1 | 10.8% |
| CC(=O)Nc1ccc(S(=O)(=O)N2CCCc3ccccc32)cc1 | 37.8% |
| O=C(NC1CCCc2ccccc21)C1CCCO1 (stereo not given) | 2% |
| c1ccc(COc2ccc(Nc3ncnc4nc[nH]c34)cc2)cc1 | -3.8% |
| COC(=O)CC(=O)CSc1nc2c(cc1C#N)CCCCC2 | 10.3% |
| CCC(NC(=O)Nc1ncccc1C)(C(F)(F)F)C(F)(F)F | -6.7% |
| Cc1ccc2cc(CN(Cc3ccc(F)cc3)Cc3nnnn3C3CCCC3)c(=O)[nH]c2c1 | 23.4% |
| O=C(Nc1nc2c(s1)CCCC2)c1cc2n(n1)C(C(F)(F)F)CC(C1CC1)N2 (stereo not given) | 45.6% |
| O=C(COc1cccc2cccnc12)Nc1nccs1 | 8.2% |
| Cc1cccc(CN2CCN(c3ccccn3)CC2)c1 | -18.2% |
| O=C(Nc1ccc(-c2nc3ccccc3o2)cc1)c1ccc2c(c1)OCO2 | 2% |
| CCOc1ccc(-c2nnc3n2N=C(c2ccc(OC)cc2)CS3)cc1 | 0.1% |
| Cc1ccccc1-c1nc(CS(=O)CC(=O)NCCCN(C)c2ccccc2)c(C)o1 (stereo not given) | 10.9% |
| CC(=O)Nc1cccc(NC(=O)CSc2nnc(Cc3cccn3C)n2-c2ccc(F)cc2)c1 | -6.9% |
| CCCNS(=O)(=O)c1ccc(OCC(=O)NCc2ccc3c(c2)OCO3)cc1 | 6.3% |
| Cn1c(=O)c2c(nc(Oc3ccccn3)n2C)n(C)c1=O | -12.5% |
| Cc1ccccc1-c1nnc2s/c(=C\c3ccc(N(C)C)cc3)c(=O)n12 | 2.2% |
| COc1ccc(C(=O)CSc2nnc(-c3ccccc3)o2)cc1 | -13.3% |
| OCc1nn2c(c1Br)NC(c1ccccc1)CC2C(F)(F)F (stereo not given) | -8.4% |
| COc1c(Br)cc(Br)cc1/C=N/n1c(C)nnc1C | 2.9% |
| CCOC(=O)N1CCN(c2cc(NCCC(=O)O)c3c4c(onc24)-c2ccccc2C3=O)CC1 | 58.8% (active) |

| SMILES | cytotoxicity |
| --- | --- |
| NC(=O)C(F)(F)C12OC3C4C5CC(C6C5C3C61)C42 (stereo not given) | -3.7% |
| O=C(CCNS(=O)(=O)c1cccs1)Nc1ccccc1F | -34.3% |
| CCC(=O)OC1=C2C(=Nc3c(c(=O)n(C)c(=O)n3C)C2c2ccccc2)c2ccccc21 (stereo not given) | 0.2% |
| CCOc1ccc2c(c1)N(C(=O)CN1C(=O)CCC1=O)C(C)(C)C=C2C | -6.5% |
| CCCCNc1nc2ccccc2n1CC(=O)N1CCc2ccccc2C1 | -0.3% |
| CC(=NCC1CCNCC1)C1=C(O)CC(C)(C)CC1=O | -8.1% |
| CCCCn1c(=O)[nH]c2ccccc21 | 9.9% |
| Nc1ccc(N2CCCCC2)cc1N1CCCCC1 | 37% |
| CCn1c(=O)cc(SCC(=O)Nc2ccc3c(c2)OCO3)c2ccccc21 | 0.7% |
| CCC(Sc1nccn1C)C(=O)Nc1cccc2ccccc12 (stereo not given) | -6.2% |
| CCOCCOC(=O)c1[nH]c2c(c1C)C(=O)CC(c1ccc(N(C)C)cc1)C2 (stereo not given) | -3.3% |
| CCc1nc2ccccc2c(NC(=O)CN2CCC(C)CC2)c1C | 8.8% |
| Cc1ccc(-c2cc(-c3ccccc3Cl)c(C#N)c(N)n2)o1 | 11.3% |
| O=C(CCN1CCc2ccccc2C1)Nc1cccc(F)c1 | 3.9% |
| CCCOc1ccc(S(=O)(=O)NCCN2CCOCC2)c2ccccc12 | -13.1% |
| O=C(CCc1ccccc1)Nc1nnc(-c2cccs2)o1 | -3% |
| Cc1nnc(C)n1/N=C/c1cc(Br)ccc1O | -12.5% |
| COc1ccccc1NC(=O)C(O)C(O)C(=O)Nc1ccccc1OC (stereo not given) | 6.7% |
| CCCCC(c1nnnn1CS(=O)(=O)c1ccc(C)cc1)N1CCN(c2ccccc2)CC1 (stereo not given) | -30% |
| Cn1c(OCc2cccnc2)nc2c1c(=O)n(Cc1ccc(Cl)cc1)c(=O)n2C | 44% |
| COc1ccc(CNC(=O)C2CCN(S(=O)(=O)c3cccc4cccnc34)CC2)cc1 | 2% |
| CCOC(=O)c1sc(NC(=O)CSc2n[nH]c(-c3ccccc3)n2)c(C#N)c1C | 4.4% |
| CN(CCc1ccccn1)Cc1ccc(Cl)cc1Cl | 3.3% |
| O=C(CCNC(=O)Cn1ccc2ccccc2c1=O)NCCCN1CCN(c2ccccc2F)CC1 | -10.7% |
| CCOc1cc(C(=O)Nc2nnc(C)s2)cc(OCC)c1OCC | -7.4% |

From PubChem BioAssay AID430 (Sanford-Burnham Center for Chemical Genomics, 2006)
